Compound activity: PubChem BioAssay, Buhrlage Lab, Dana-Farber Cancer Institute and Novartis Institutes for BioMedical Research (Cambridge, Mass)
Most compounds without a hit are left out; they make up all but 13% or so of the library.
USP30 inh: human USP30 deubiquitinase inhibition; purified USP30, Ub-rhodamine cleavage fluorescence; inhibition, % at 25 µM; Q70CQ3; hit rate 5.3% among 47,000
Target sequence (Q70CQ3 whole entry, looked up): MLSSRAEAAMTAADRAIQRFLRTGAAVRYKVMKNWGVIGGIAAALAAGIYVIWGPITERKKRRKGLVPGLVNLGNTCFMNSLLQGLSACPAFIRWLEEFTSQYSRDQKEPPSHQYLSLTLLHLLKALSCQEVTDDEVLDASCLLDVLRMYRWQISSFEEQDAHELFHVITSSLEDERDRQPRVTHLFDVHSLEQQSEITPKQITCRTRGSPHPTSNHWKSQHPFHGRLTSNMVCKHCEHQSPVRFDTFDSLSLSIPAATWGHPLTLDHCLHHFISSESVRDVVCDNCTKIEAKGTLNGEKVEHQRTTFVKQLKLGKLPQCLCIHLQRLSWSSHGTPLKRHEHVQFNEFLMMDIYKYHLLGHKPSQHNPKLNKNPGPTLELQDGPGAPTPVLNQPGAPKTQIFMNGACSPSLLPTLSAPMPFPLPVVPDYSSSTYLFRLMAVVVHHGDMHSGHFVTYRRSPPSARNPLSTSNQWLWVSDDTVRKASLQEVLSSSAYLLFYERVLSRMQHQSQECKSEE
USP8 inh: human USP8 deubiquitinase inhibition; P40818; AID 1645853; hit rate 4.2% among 47,000; purified USP8, Ub-rhodamine cleavage fluorescence, 30 min; inhibition, % at 20 µM
USP28 inh: blocks human USP28 ubiquitin-rhodamine cleavage | purified USP28, Ub-rhodamine cleavage fluorescence, 30 min | AID 1645857 | hit rate 3% among 47,000 | inhibition, % at 25 µM
USP17 inh: blocks human USP17 ubiquitin-rhodamine cleavage | A8MUK1 | purified USP17, Ub-rhodamine cleavage fluorescence, 3 h | inhibition, % at 50 µM | hit rate 6.5% among 47,000 | AID 1645855
Each line names hits and unclear results; the compound was inactive in the other large screens. Rule as the data show it: active = inhibition above about 30%; inactive = the rest.

CCOc1cc(C2c3c(oc4ccccc4c3=O)C(=O)N2c2nc3ccc(C)cc3s2)ccc1O (configuration not stated)	USP30 inh 34.7
COc1ccc(C2NC(=O)NC(C)=C2C(=O)OC2CCCC2)cc1OC (configuration not stated)	USP8 inh 34.7
CC(/C=C/C(=O)NO[C@@H]1O[C@H](CO)[C@@H](O)[C@H](O)[C@H]1O)=C\C(C)C(=O)c1ccc(N(C)C)cc1 (some centres not stated)	USP17 inh 43
Cc1ccc(Nc2nc(C(=O)NCCCN3CCCC3=O)cc3occc23)cc1	none
O=C(COc1cccnc1[N+](=O)[O-])N1CCC(Cc2ccccc2)CC1	none
CC(CCc1ccccc1)NCc1c(C(=O)O)n(Cc2ccc(F)cc2)c2ccccc12 (configuration not stated)	USP28 inh 34
Cc1nc(N2CCCC(C(=O)O)C2)c2c3c(sc2n1)CCC3 (configuration not stated)	none
O=C(CCc1c[nH]c2ccccc12)OCC(=O)c1cc2c3c(c1)CC(=O)N3CCC2	USP8 inh 32, USP17 inh 62 (no result: USP30 inh, USP28 inh)
CCOc1ccccc1NC(=O)Cn1c(=O)n(CCC(=O)NC2CCCC2)c(=O)c2ccccc21	USP17 inh 41
O=C(Cn1ncc2ccccc21)Nc1ccc(Br)cn1	USP28 inh 39
Cc1nc2cc(C(=O)NCCC3=CCCCC3)ccc2n1-c1cccc(F)c1	USP30 inh 73.4, USP28 inh 39.7
O=S(=O)(Nc1nc(-c2ccco2)c(-c2ccco2)s1)c1ccc(F)cc1F	USP8 inh 37
CC(C)CCn1c(=O)c2ccccc2n2c(CCC(=O)NC3CCCCCC3)nnc12	USP30 inh 49.6, USP17 inh 41.5
CCOc1ccc(NC(=O)CS(=O)(=O)c2[nH]c(-c3cccc(OC)c3)nc2-c2ccccc2)cc1	none
O=C(/C=C/c1ccc2c(c1)OCO2)c1ccc(-n2cncn2)cc1	USP17 inh 45 (no result: USP30 inh, USP28 inh)
O=c1c2cc(O)c(O)cc2oc2cc(O)c(C3O[C@H](CO)[C@@H](O)[C@H](O)[C@H]3O)c(O)c12 (some centres not stated)	none
COc1ccc(OCC(=O)Nc2cc(F)c3nc(N4CCOCC4)ccc3c2)cc1	none
CCn1ncc(S(=O)(=O)Nc2ccn(Cc3cccc(C)c3)n2)c1C	none
COc1ccc(CC(=O)NCc2cc(-c3ccc(Cl)cc3)on2)cc1	none
Cc1cccc(CNC(=O)C2CCCN(S(=O)(=O)N3CCCCC3)C2)c1 (configuration not stated)	USP8 inh 32 (no result: USP17 inh)
Cc1cc(F)ccc1NS(=O)(=O)c1c[nH]c2ccc([N+](=O)[O-])cc12	USP30 inh 42, USP17 inh 46
Cc1nccn1-c1cc(N2CCN(C(C)C)CC2)nc2ccnn12	none
O=C(Cn1cccc(S(=O)(=O)N2CCCCCC2)c1=O)Nc1ccc(F)cc1	USP17 inh 42.0
CC(C)Cc1ccc(-c2cc(-c3ccc(C(F)(F)F)cc3)c(C#N)c(=O)[nH]2)cc1	none
c1cncc(-c2cnc3sc(NC4CCCCC4)nn23)c1	USP17 inh 34.6
N#Cc1c(-c2ccc(Cl)cc2)cc(-c2cccc(Br)c2)[nH]c1=O	USP8 inh 52
COC(=O)c1ccc(N2CCN(C(C)=O)CC2)c(NC(=O)c2ccc(OCc3ccccc3)cc2)c1	none
O=C1CSCC(=O)N1c1ccc(OC(F)(F)F)cc1	none
CCn1c(C(=O)O)c(CNCc2ccc3c(c2)OCO3)c2ccccc21	none
CC(=O)Nc1ccc(C(=O)NCc2cccc(C)c2)c(N2CCOCC2)c1	none
COC1=C(N)C(=O)c2nc(-c3nc(C(=O)O)c(C)c(-c4ccc(O)c(OC)c4O)c3N)ccc2C1=O	USP28 inh 31.1, USP17 inh 45.7
N#Cc1c(-c2cccs2)cc(-c2cccs2)[nH]c1=O	none
O=C(NCc1ccco1)N1CCCn2nc(-c3cccnc3)cc2C1	USP17 inh 31
CC(C)Nc1nc2c(cc1C(=O)NCC1CC1)CCN(Cc1cccnc1)CC2	none
O=C(C1CCCC1)N1CCC(c2nc3c(nnn3Cc3ccccc3Cl)c(=O)[nH]2)CC1	USP30 inh 38.8
CC(C)c1ccc(CNC(=O)c2nc3ccccc3[nH]2)cc1	USP17 inh 50
O=C1CC(c2ccco2)Cc2nc(N3CCc4ccccc43)ncc21 (configuration not stated)	USP8 inh 40, USP17 inh 37
COc1ccc(S(=O)(=O)Nc2ccc(Cc3ccncc3)cc2)c2ccccc12	USP8 inh 43
Cc1cccc(NC(=O)COc2cc(C)nc(N3CCCCC3)n2)c1	USP30 inh 30 (no result: USP17 inh)
COc1cc(-c2cc(C(=O)Nc3ccc(C)cc3Cl)c3ccccc3n2)cc(OC)c1OC	none
Cc1cc(C)c2c(-n3cccc3)c(C(=O)NCCc3ccc(S(N)(=O)=O)cc3)sc2n1	USP28 inh 80
O=C(O)c1cccc(S(=O)(=O)Nc2ccc(Cc3ccncc3)cc2)c1	none
CN1C[C@H]2CCN(C(=O)NCCc3ccc(F)cc3)CC[C@H]2S1(=O)=O	none
Cn1nccc1C(=O)N[C@@H]1C[C@@H](Oc2ccccc2)[C@H](O)[C@H]1N1CCCC1	none
CCN1CCN(c2nc3c(c(=O)[nH]c(=O)n3C)n2CCc2ccccc2)CC1	none
COc1cc(OC)cc(C(=O)Nc2ccc3oc(-c4ccc5ccccc5c4)nc3c2)c1	USP17 inh 33
CC(c1cc2ccccc2o1)N(C)c1ncnc2sccc12 (configuration not stated)	USP28 inh 34.7
COc1ccc(-n2nc(C)c3c2NC(=O)CC3C(=O)c2cc3ccccc3o2)cc1 (configuration not stated)	none
Fc1cccc(-c2nnc3sc(-c4ccco4)nn23)c1	USP8 inh 43
O=C(Cc1ccccc1)NCc1nnc(SCC(=O)N2CCc3ccccc32)n1-c1ccc(Br)cc1	none
O=C(CSc1ncnc2c1oc1ccccc12)Nc1ccc2c(c1)OCCO2	USP17 inh 65.0
COc1ccc(CCNC(=O)c2c(N)n(-c3cccc(F)c3)c3nc4ccccc4nc23)cc1	USP8 inh 36, USP17 inh 38
Cc1cc(=O)sc2c1c(C)nn2-c1ccccc1	USP28 inh 30, USP17 inh 31
Cc1cc2nc(Oc3ccc(Br)cc3F)c3ccccc3n2n1	none
O=C(CSc1ncnc2ccccc12)N1CCN(c2ccccc2)CC1	none
CCOC(=O)C1C(=O)NC(c2ccccc2)=NC1c1c(F)cccc1Cl (configuration not stated)	none
O=C(NCCc1ccccc1F)c1ccc(N2C(=O)CCS2(=O)=O)cc1	none
